Experimental findings from PubChem BioAssay (Tox21) are described below.

Where “and” joins values, the source holds several entries; their conditions need not be identical. Equal values may be shown once. A number with no mark means an inactive call. Results filed as inconclusive are left out. Calls of active or inactive are those of the source. Unless noted, the call rests on the fitted dose curve; in most records, active means well fitted curve in the direction sought with a large enough effect in the repeat runs; inconclusive means weak or mixed curves; inactive means no such curve, though single readings can be large; an effect the other way counts as inactive or inconclusive.

Assay [1] in a line: qHTS assay to identify small molecule agonists of the estrogen receptor alpha (ER-alpha) signaling pathway in the presence of an antagonist - cell viability counter screen (AID 1259386).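 Further: series mostly up to about 92 µM; cells exposed to compounds for 22 h at 37 °C before the viability read; nearly all actives have a fitted effect of over 30% in size.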 The method in brief: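 ICI-182,780 at 10.0nM final accompanies the compound titration (15 concentrations, 22hr, 37C) on VM7Luc4E2 cells. The CellTiter-Fluor fluorescence readout runs in the same wells as the luciferase assay.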
(In general: qHTS replaces the single test concentration by a dilution series.)

Assay [2] has as its target Progesterone receptor (Homo sapiens) (UniProt P06401). Nature of the assay: qHTS assay to identify small molecule agonists of the progesterone receptor (PR) signaling pathway (AID 1346784; calls by dose curve; further: nearly all actives have a fitted effect of over 30% in size). The essentials: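 Agonist mode, quantitative HTS format in a HEK 293T line expressing a UAS-controlled beta-lactamase reporter; 16 hr compound exposure at 37C in 2% charcoal-stripped FBS, then LiveBLAzer B/G FRET fluorescence.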

Assay [3] has the same target. The assay is described as follows: qHTS assay to identify small molecule antagonists of the progesterone receptor (PR) signaling pathway (AID 1346795; active means well fitted inhibition curve with a large enough effect in the signal ratio in the repeat runs, not every such curve was filed as active; the % refers to the signal ratio; further: potency means the concentration at half of the fitted maximal effect). The essentials: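 HEK293T PR-UAS-bla reporter cells in charcoal-stripped serum (2%) received compound after a 6 hr settling period, followed by R5020 agonist at 1 nM final; 16 hr incubation preceded the FRET substrate step and fluorescence measurement.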

A short description of assay [4]: qHTS assay to identify small molecule antagonists of the progesterone receptor (PR) signaling pathway - cell viability counter screen (AID 1346798). Further: series mostly up to about 92 µM; nearly all actives have a fitted effect of over 50% in size. The essentials:
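Same-well multiplex: after 16 hr at 37C with compound and R5020 stimulation, HEK293T cells carrying a UAS-bla reporter received LiveBLAzer substrate (2 hr RT), then CellTiter-Glo (30 min RT) for luminescent viability.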

Assay [5] can be described thus: qHTS assay to identify small molecule antagonists of the TGF-beta/Smad signaling pathway - cell viability counter screen (AID 1346824). Further: nearly all actives have a fitted effect of over 50% in size. The method in brief: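 SBE-bla HEK 293T cells, incubated overnight, then compound plus 0.25 ng/mL TGF-beta1 (stock added) for 5 hr at 37 C. Viability was read in the same wells by CellTiter-Glo luminescence after 30 min at room temperature.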

Assay [6] in a line: qHTS assay to identify small molecule agonists of the TGF-beta/Smad signaling pathway - cell viability counter screen (AID 1346829). Further: top concentration of the series differs between compounds; nearly all actives have a fitted effect of over 45% in size. The method in brief: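 Luminescence from CellTiter-Glo, read after a 30 min room-temperature incubation, gives cell viability of SBE-bla HEK 293T cells treated 5 hr with compounds at 37 C.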
Assay [7] is described as follows: qHTS assay to identify small molecule agonists of the TGF-beta/Smad signaling pathway (AID 1346859; active means well fitted activation curve with a large enough effect in the signal ratio in the repeat runs, not every such curve was filed as active; the % refers to the signal ratio; further: series mostly up to about 77 µM). The method in brief: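 Smad-responsive beta-lactamase reporter cells (HEK 293T) received compounds from DMSO stocks after overnight attachment, were incubated 5 hr, then treated 2 hr with FRET substrate before dual-emission fluorescence measurement (405 nm excitation).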

The nature of assay [8]: Human pregnane X receptor (PXR) small molecule agonists, qHTS cell viability counter screen (AID 1346977). Further: nearly all actives have a fitted effect of over 50% in size. The essentials: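 Measures live-cell protease fluorescence (CellTiter-Fluor) in PXR-Luc HepG2 cells treated 24hr with compounds at 37C. Cells had 5hr to attach before pin transfer of DMSO solutions.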
Assay [9] can be described thus: Caspase-3/7 induction in HepG2 cells by small molecules, qHTS assay (AID 1346978). Further: nearly all actives have a fitted effect of over 15% in size. The essentials:
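Wild-type HepG2 cells, 2,000/well, settled 5 hr at 37 C and 5% CO2, then compound-treated for 17 hr; caspase-3/7 activity read by luminescent Caspase-Glo 3/7 after 30 min at room temperature.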

Assay [10] is described as follows: Caspase-3/7 induction in CHO-K1 cells by small molecules, qHTS assay (AID 1346980). Further: nearly all actives have a fitted effect of over 15% in size. The essentials: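 Wild-type CHO-K1 cells exposed to compounds for 17hr at 37 C, 5% CO2. Caspase-3/7 activity then measured by Caspase-Glo 3/7 luminescence after 30min at room temperature.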
A short description of assay [11]: Caspase-3/7 induction in HepG2 cells by small molecules, qHTS cell viability counter screen (AID 1346981). Further: series mostly up to about 92 µM; nearly all actives have a fitted effect of over 30% in size. The method in brief: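 Multiplexed with the caspase-3/7 assay: HepG2 cells, 16 hr compound treatment, CellTiter-Fluor viability detection by fluorescence.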
In assay [12] the target is Nuclear receptor subfamily 1 group I member 2 (Homo sapiens) (UniProt O75469). Nature of the assay: Human pregnane X receptor (PXR) small molecule agonists, qHTS assay (AID 1346982). Further: nearly all actives have a fitted effect of over 35% in size. Further: potency means the concentration at half of the fitted maximal effect. The method in brief: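 We seeded PXR-Luc HepG2 cells in assay medium containing 5% charcoal-stripped FBS, added compounds 5 hr later, incubated 24 hr, and read luminescence with ONE-Glo reagent.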

In assay [13] the target is Nuclear receptor subfamily 1 group I member 2 (Rattus norvegicus) (UniProt Q9R1A7). Nature of the assay: Rat pregnane X receptor (rPXR) activation by small molecules, qHTS assay (AID 1346983). Further: nearly all actives have a fitted effect of over 20% in size. The following applies: rPXR luciferase reporter cells, One-Glo luminescence, 24 h; active compounds read high. The method in brief: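 Cell-based rPXR activation assay: rPXR cells, 2,000 per well, rested 5hr at 37 C, then exposed to compounds in DMSO for 24 hr at 37 C. Luciferase activity read by One-Glo luminescence after 30 min at room temperature.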

In assay [14] the target is Nuclear receptor subfamily 1 group I member 2 (Homo sapiens) (UniProt O75469). Nature of the assay: CYP3A4 induction through human pregnane X receptor (PXR) by small molecules, qHTS assay (AID 1346984). Further: nearly all actives have a fitted effect of over 40% in size. The method in brief: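 qHTS, concentration-response format: HepG2 DPX-2 line, PXR/CYP3A4-luc. Exposure 24 h, 37C. Substrate Luciferin-IPA 3uM final, 3 h. Detection One-Glo, 30 min RT.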

The target is the same in assay [15]. Nature of the assay: Human pregnane X receptor (PXR) activation by small molecules, qHTS assay (AID 1346985). Further: nearly all actives have a fitted effect of over 40% in size. The essentials:
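DPX-2 cells (HepG2 co-transfected with a PXR response element and a CYP3A4-promoter luciferase construct) were seeded at 2,000 per well, rested 5 hr at 37C, then exposed to DMSO-dissolved compounds for 24 hr. Activation was read as luciferase luminescence.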

In assay [16] the target is Acetylcholinesterase (Homo sapiens) (UniProt P22303). Nature of the assay: Acetylcholinesterase (AChE) small molecule antagonists: colormetric cell-based qHTS assay (AID 1347395; calls by dose curve; further: nearly all actives have a fitted effect of over 30% in size; further: potency means the concentration at half of the fitted maximal effect). The essentials: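 Endogenous AChE of human neuroblastoma SH-SY5Y cells was measured with an Ellman-type DTNB/acetylthiocholine mix. Compound pretreatment lasted 30 min at 37 C; substrate reaction ran 90 min at 37 C.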

For assay [17], the target named is Thyrotropin-releasing hormone receptor (Homo sapiens) (UniProt P34981). Nature of the assay: qHTS assay to identify small molecule antagonists of the thyrotropin-releasing hormone receptor (TRHR) signaling pathway (AID 1346877; active means well fitted inhibition curve with a large enough effect in the repeat runs, not every such curve was filed as active; further: series mostly up to about 51 µM). The method in brief:
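Screening used HEK293 cells engineered with TRHR, with a brief 5 min room-temperature compound exposure preceding addition of TRH to 1 nM. The read-out was kinetic calcium-dye fluorescence, concentration-response from 15 doses in triplicate.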

Assay [18] has the same target. The assay is described as follows: qHTS assay to identify small molecule agonists of the thyrotropin-releasing hormone receptor (TRHR) signaling pathway (AID 1346891; calls by dose curve;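 further: HEK293 cells expressing TRHR with calcium dye readout; series mostly up to about 58 µM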). The essentials: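 Agonist-mode calcium mobilisation screen: TRHR-transfected HEK293 cells cultured overnight (18 h), dye-loaded for 2 h at 37 °C, exposed to compounds, and monitored by fluorescence for 3 min.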

Assay [19] can be described thus: Caspase-3/7 induction in CHO-K1 cells by small molecules, qHTS cell viability counter screen (AID 1346979). Further: nearly all actives have a fitted effect of over 35% in size. The method in brief: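 In the same wells as the caspase read, viability of compound-treated wild-type CHO-K1 cells was assessed using CellTiter-Fluor, added after 16hr at 37C and measured by fluorescence following 1hr further incubation.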
Assay [20] can be described thus: qHTS assay to identify small molecule agonists of the progesterone receptor (PR) signaling pathway - cell viability counter screen (AID 1346799; calls by dose curve; further: nearly all actives have a fitted effect of over 45% in size). The method in brief:
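Counter screen for cytotoxicity: compound-treated PR-UAS-bla HEK293T cells (16 hr, 37C, 5% CO2) were assayed with CellTiter-Glo, luminescence measured after 30 min at room temperature.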
On the % scale 0 is the no-effect control and ±100 the full control effect.

Nuclear receptor subfamily 1 group I member 2 (Homo sapiens), sequence (O75469 whole entry, looked up): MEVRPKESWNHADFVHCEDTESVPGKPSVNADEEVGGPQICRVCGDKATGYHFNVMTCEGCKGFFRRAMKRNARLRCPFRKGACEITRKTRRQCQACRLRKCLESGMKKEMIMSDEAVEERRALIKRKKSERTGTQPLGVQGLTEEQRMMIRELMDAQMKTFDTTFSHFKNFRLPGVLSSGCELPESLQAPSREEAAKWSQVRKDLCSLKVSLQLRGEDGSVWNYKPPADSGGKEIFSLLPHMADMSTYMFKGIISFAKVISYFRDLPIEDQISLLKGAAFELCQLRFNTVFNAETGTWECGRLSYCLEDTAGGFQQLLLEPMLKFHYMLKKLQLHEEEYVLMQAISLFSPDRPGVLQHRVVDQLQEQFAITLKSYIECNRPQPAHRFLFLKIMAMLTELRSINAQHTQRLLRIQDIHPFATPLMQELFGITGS
Thyrotropin-releasing hormone receptor (Homo sapiens), sequence (P34981 whole entry, looked up): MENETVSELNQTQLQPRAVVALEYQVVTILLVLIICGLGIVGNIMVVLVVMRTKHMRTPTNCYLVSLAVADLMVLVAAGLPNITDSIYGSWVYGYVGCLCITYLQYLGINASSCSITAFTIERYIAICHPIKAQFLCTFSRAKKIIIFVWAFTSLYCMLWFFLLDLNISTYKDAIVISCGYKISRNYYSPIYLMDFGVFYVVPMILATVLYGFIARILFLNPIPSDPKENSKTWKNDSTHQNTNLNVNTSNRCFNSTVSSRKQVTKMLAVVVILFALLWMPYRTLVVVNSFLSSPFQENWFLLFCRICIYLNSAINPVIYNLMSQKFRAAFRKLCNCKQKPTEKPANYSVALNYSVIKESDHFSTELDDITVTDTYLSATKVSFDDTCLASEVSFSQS
Progesterone receptor (Homo sapiens), sequence (P06401 whole entry, looked up): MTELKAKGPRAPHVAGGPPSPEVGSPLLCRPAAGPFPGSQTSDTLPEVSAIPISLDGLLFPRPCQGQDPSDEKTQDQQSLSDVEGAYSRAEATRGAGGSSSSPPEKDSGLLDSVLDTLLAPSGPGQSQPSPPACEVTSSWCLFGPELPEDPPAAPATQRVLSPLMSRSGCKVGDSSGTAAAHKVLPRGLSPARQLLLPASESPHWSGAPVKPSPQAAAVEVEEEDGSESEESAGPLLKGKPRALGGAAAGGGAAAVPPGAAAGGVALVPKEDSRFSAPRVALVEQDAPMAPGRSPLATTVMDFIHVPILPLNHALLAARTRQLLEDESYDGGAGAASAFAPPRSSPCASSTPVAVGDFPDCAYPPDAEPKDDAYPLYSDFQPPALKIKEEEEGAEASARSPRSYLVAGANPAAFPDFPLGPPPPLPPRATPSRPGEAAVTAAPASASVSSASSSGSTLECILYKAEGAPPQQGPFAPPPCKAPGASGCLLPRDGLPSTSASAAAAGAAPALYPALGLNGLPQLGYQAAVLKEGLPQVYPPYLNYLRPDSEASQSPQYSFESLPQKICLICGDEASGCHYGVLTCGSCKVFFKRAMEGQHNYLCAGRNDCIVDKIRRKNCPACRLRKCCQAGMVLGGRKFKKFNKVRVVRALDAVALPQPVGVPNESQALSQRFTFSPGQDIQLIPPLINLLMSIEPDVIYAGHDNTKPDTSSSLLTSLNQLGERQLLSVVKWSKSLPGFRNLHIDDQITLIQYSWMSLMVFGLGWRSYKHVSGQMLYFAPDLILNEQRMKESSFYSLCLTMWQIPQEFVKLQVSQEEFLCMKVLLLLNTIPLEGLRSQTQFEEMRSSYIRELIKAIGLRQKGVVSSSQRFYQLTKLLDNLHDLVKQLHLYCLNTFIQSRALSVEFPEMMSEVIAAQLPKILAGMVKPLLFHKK
Nuclear receptor subfamily 1 group I member 2 (Rattus norvegicus), sequence (Q9R1A7 whole entry, looked up): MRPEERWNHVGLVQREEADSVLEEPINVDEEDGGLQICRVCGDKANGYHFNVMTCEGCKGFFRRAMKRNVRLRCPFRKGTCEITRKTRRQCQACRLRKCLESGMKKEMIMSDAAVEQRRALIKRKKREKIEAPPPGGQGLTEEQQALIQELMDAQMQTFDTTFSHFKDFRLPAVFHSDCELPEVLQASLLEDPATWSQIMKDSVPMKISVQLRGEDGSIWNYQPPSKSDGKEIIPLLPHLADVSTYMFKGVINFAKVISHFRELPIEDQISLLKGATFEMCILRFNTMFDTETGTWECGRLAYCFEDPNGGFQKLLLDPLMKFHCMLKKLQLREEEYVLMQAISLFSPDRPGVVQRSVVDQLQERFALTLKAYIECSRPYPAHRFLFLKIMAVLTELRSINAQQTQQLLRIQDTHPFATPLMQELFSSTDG
Acetylcholinesterase (Homo sapiens), sequence (P22303 whole entry, looked up): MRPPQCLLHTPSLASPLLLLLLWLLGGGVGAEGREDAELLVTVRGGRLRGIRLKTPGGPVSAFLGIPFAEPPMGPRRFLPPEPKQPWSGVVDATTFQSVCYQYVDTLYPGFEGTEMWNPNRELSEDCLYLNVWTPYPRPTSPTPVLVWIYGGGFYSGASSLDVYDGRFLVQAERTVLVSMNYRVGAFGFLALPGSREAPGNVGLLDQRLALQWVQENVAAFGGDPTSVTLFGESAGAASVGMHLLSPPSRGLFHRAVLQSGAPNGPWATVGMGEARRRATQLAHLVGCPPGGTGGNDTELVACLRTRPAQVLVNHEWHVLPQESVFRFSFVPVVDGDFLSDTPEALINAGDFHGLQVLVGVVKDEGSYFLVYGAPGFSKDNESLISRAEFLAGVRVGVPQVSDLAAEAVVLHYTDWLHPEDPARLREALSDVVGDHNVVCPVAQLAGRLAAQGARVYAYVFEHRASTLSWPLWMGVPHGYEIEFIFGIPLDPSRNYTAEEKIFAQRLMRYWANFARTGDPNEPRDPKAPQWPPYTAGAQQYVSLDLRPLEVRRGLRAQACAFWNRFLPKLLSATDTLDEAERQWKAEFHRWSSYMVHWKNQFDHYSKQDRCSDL

Turning to `CC(C)(O)C(Cl)(Cl)Cl`, the Potency entry in [1], in [2], in [3], in assay [4], in assay [6] and in assay [8] was “inactive” in each case. Further, the Potency entry in assay [11], in assay [12], in assay [14], in assay [15] and in assay [16] was “inactive” in each case. For the same compound, the compound was classed as inactive in assay [5], in [7], in assay [9] and in [10]. Also, the max activation in [13] was -2.13%.

As for `O=c1[nH]c2ccccc2n1C1CCNCC1`, the Potency entry in assay [1], in assay [2], in assay [3], in assay [6], in assay [17] and in assay [19] was “inactive” each time. In addition, the Potency entry in assay [16] is “inactive”. In addition, the outcome in [5], in [7], in assay [18], in assay [9] and in assay [10] was inactive.

Regarding `COc1ccc(C=O)cc1O`, the Potency result in assay [1], in assay [2], in [3], in assay [4], in [6] and in [17] was “inactive” throughout. For the same compound, the Potency result in [19], in assay [11], in assay [12] and in assay [16] was “inactive” each time. Moreover, the result in assay [5], in assay [7], in [18], in assay [9] and in assay [10] was inactive.

As to `C=CC1(C)OC(=O)N(c2cc(Cl)cc(Cl)c2)C1=O` (centres undefined), the Potency result in [1], in assay [2], in [6], in assay [17], in assay [8] and in assay [19] was “inactive” each time. Also, the Potency result in [11] and in assay [16] was “inactive” in each case. Besides, the Potency is 21.6 µM (active) in assay [3]; 60.8 µM (active) and 54.5 µM (active) in assay [12]. For the same compound, the compound was called inactive in [5], in assay [7], in assay [18], in assay [9] and in assay [10].

With `ClCCN1CCCC1`, the Potency entry in [1], in assay [2], in assay [3], in [4], in assay [6] and in [8] was “inactive” each time. The Potency result in assay [11] and in [16] was “inactive” each time. The compound was called inactive in [5], in [7], in [9] and in assay [10].

For the compound `CS(=O)(=O)Cl`, the Potency entry in [1], in assay [2], in assay [3], in [4], in [17] and in assay [8] was “inactive” in each case. Also, the Potency result in [19] and in assay [16] was “inactive” each time. The outcome in assay [5], in assay [7], in assay [18], in [9] and in assay [10] was inactive.

`CCN(CC)CCOC(=O)C(O)(c1ccccc1)c1ccccc1`: the Potency result in assay [1], in assay [2], in assay [3], in assay [20], in [6] and in [17] was “inactive” throughout. The Potency result in assay [8], in assay [12], in [14], in assay [15] and in assay [16] was “inactive” throughout. Also, the result in [5], in assay [7], in assay [18], in [9] and in assay [10] was inactive. Further, in assay [13], the max activation is -2.47%.

In the case of `ClCCCCCCCl`, the Potency result in assay [1], in assay [2], in assay [3], in assay [6], in [17] and in assay [8] was “inactive” each time. Besides, the Potency entry in assay [19], in [12] and in [16] was “inactive” in each case. Moreover, the compound was classed as inactive in assay [5], in [7], in assay [18], in assay [9] and in assay [10].

Take `Cc1cccc2sc3nncn3c12`: the Potency result in assay [1], in assay [2], in [3], in assay [6], in [17] and in [19] was “inactive” in each case. Moreover, the Potency entry in assay [11] was “inactive”. Further, the result in assay [5], in assay [7], in assay [18], in [9] and in [10] was inactive. Besides, the Potency in assay [16] is 39.9 µM (active).

As for `CCCC(C)(COC(N)=O)COC(N)=O`, the Potency entry in [1], in assay [2], in [3], in [4], in assay [6] and in assay [8] was “inactive” throughout. Also, the Potency entry in assay [19], in [14], in assay [15] and in assay [16] was “inactive” in each case. Also, the call in [5], in assay [7] and in assay [9] was inactive. For the same compound, the max activation in [13] is -1.03%.

Regarding `CCC1(c2cccc(O)c2)CCCCN(C)C1` (centres undefined), the Potency entry in [1], in [2], in assay [3], in assay [4], in [6] and in assay [17] was “inactive” each time. For the same compound, the Potency result in assay [8], in assay [11], in [12], in [14] and in [15] was “inactive” in each case. Further, the result in assay [5], in assay [7], in [18], in assay [9] and in assay [10] was inactive. In [13], the max activation was -1.16%.

With `CCCOC(=O)c1cncn1C(C)c1ccccc1` (centres undefined), the Potency result in assay [1], in assay [2], in assay [3], in assay [4], in assay [17] and in [8] was “inactive” each time. Besides, the Potency result in assay [19], in [11], in [12] and in assay [16] was “inactive” each time. The compound was classed as inactive in [5], in [7], in assay [18], in assay [9] and in assay [10].

`CCOC(=O)CCl`: the Potency result in [1], in assay [2], in [3], in [4], in [6] and in [19] was “inactive” in each case. Besides, the Potency result in [11] and in assay [16] was “inactive” throughout. The compound was called inactive in assay [5], in [7], in [9] and in [10].

As to `CCN[C@@H](C)Cc1ccccc1`, the Potency result in assay [1], in assay [2], in assay [3], in assay [6], in assay [17] and in assay [8] was “inactive” throughout. Further, the Potency entry in assay [11], in assay [12] and in [16] was “inactive” in each case. In addition, the compound was classed as inactive in [5], in assay [7], in assay [18], in assay [9] and in assay [10].
